From PubChem BioAssay
Active and inactive are the calls of the source. Unless noted, the rule behind the calls is not given here.

Experiments:
[1] = resazurin metabolic signal in HepG2 cells – cell-based, resazurin fluorescence, 24 h, PK04 Diversity Set, profiling panel (AID 1172); conditions: HepG2 viability, higher = more signal
[2] = budding yeast growth changes without added modifier – OD600, strain BY4716, 24 h, basal condition, primary screen (AID 1173); conditions: S. cerevisiae BY4716 growth, OD600, 24 h; higher = more signal, called active from +8 up or from −8 down
[3] = viability profiling in MM1S myeloma cells – cell-based, resazurin fluorescence, basal, 24 h, PK04 Diversity Set, profiling panel (AID 1174); conditions: higher = more signal, called active from +8 up or from −8 down;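 note: MM1S multiple myeloma cell line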
[4] = target: Dihydroorotate dehydrogenase (quinone), mitochondrial (Plasmodium falciparum (isolate 3D7)) (UniProt Q08210); test: inhibition of P. falciparum DHODH – biochemical, C-terminal His tag, absorbance 600 nm, primary screen (AID 1175); conditions: PfDHODH enzyme, DCIP absorbance 600 nm; higher = more signal, called active from +8 up or from −8 down;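 note: recombinant parasite enzyme with a five histidine tag at its C terminus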
[5] = inhibition of PAO1 biofilm formation – strain PAO1, LB-PBS medium, absorbance 600 nm, primary screen (AID 1176); conditions: P. aeruginosa PAO1 growth/biofilm, A600, 12 h; higher = more signal
[6] = growth modulation of vineyard yeast isolate – strain RM11-1a, OD600, basal, 24 h, primary screen (AID 1177);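 note: cultures grown under basal conditions with no added stressor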; conditions: S. cerevisiae RM11-1a growth, OD600, 24 h; higher = more signal, called active from +8 up or from −8 down
[7] = growth of efflux-deficient E. coli DRC39 – strain DRC39, OD650, 24 h, E. coli filamentation inducers, primary screen (AID 1178);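 note: growth measured as culture turbidity by optical density at 650 nm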; conditions: E. coli DRC39 acrAB, higher = more signal, called active from +8 up or from −8 down
[8] = growth of efflux-deficient E. coli DRC39 – strain DRC39, OD650, 48 h, E. coli filamentation inducers, primary screen (AID 1179);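 note: screen aims at cell division blockers that make cells filament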; conditions: E. coli DRC39 delta-acrAB growth, higher = more signal, called active from +8 up or from −8 down
[9] = viability profiling in RPMI8226 myeloma cells – cell-based, resazurin fluorescence, basal, 24 h, PK04 Diversity Set, profiling panel (AID 1180); conditions: higher = more signal;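 note: RPMI8826 multiple myeloma cell line at 5000 cells per well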
[10] = target: E3 ubiquitin-protein ligase XIAP (Homo sapiens) (UniProt P98170); test: small molecules binding XIAP protein – biophysical, small-molecule microarray, fluorescence 635 nm, primary screen (AID 1181); conditions: higher = more signal;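 note: score merges 667 nm emission and signal to noise over triplicate slides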
[11] = test system: XIP peptide (Xip251-270) binding; test: XIP fragment 251-270 binding compounds – biochemical, small-molecule microarray, fluorescence 635/667 nm, 0.1 µg/mL protein, primary screen (AID 1182); conditions: fluorescent protein binding, 635 nm, higher = more signal, called active from +8 up or from −8 down
XIP peptide (Xip251-270) = test: compounds binding XIP fragment 251-270 – biochemical, small-molecule microarray, fluorescence 635/667 nm, 0.5 µg/mL protein, primary screen (AID 1183); conditions: fluorescence 635 nm, higher = more signal
[12] = blood-stage malaria parasite viability loss – strain 3D7, DAPI fluorescence, 100 nL, primary screen (AID 1184);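 note: parasites grown inside human red blood cells in medium with human serum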; conditions: P. falciparum 3D7 growth, 3 d, higher = more signal
[13] = target: Homeobox protein Hox-A13 (Mus musculus) (UniProt Q62424); test: disruptors of Hoxa13 oligonucleotide interaction – biochemical, fluorescence polarization, labeled oligonucleotide, primary screen (AID 1185); conditions: Hoxa13:DNA binding, 15 min, higher = more signal, called active from +8 up or from −8 down
[14] = blockers of DNA damage checkpoint Chk1 activation – imaging, HeLa, hydroxyurea, phospho-Chk1 antibody, percent positive cells, primary screen (AID 1186); conditions: hydroxyurea-induced phospho-Chk1 immunofluorescence imaging, higher = more signal
[15] = blockers of DNA damage checkpoint Chk1 activation – imaging, HeLa, hydroxyurea, phospho-Chk1 nuclear intensity, primary screen (AID 1187); conditions: hydroxyurea-induced phospho-Chk1 immunofluorescence imaging, higher = more signal

E3 ubiquitin-protein ligase XIAP (Homo sapiens), sequence (P98170 whole entry, looked up, the tested form may be a part): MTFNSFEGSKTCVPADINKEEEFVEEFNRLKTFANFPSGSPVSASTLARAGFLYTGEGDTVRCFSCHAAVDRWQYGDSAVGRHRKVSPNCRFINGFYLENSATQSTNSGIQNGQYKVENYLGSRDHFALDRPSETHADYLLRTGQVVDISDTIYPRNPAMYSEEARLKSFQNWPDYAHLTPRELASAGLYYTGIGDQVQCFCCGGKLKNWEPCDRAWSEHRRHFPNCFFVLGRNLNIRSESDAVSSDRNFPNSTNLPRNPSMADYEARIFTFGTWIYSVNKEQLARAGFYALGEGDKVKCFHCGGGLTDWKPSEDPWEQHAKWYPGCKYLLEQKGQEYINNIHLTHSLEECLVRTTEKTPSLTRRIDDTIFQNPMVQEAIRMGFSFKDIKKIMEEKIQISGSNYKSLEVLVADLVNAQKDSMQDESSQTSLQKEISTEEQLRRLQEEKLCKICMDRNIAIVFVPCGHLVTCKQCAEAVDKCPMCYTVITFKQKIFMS
Dihydroorotate dehydrogenase (quinone), mitochondrial (Plasmodium falciparum (isolate 3D7)), sequence (Q08210 whole entry, looked up): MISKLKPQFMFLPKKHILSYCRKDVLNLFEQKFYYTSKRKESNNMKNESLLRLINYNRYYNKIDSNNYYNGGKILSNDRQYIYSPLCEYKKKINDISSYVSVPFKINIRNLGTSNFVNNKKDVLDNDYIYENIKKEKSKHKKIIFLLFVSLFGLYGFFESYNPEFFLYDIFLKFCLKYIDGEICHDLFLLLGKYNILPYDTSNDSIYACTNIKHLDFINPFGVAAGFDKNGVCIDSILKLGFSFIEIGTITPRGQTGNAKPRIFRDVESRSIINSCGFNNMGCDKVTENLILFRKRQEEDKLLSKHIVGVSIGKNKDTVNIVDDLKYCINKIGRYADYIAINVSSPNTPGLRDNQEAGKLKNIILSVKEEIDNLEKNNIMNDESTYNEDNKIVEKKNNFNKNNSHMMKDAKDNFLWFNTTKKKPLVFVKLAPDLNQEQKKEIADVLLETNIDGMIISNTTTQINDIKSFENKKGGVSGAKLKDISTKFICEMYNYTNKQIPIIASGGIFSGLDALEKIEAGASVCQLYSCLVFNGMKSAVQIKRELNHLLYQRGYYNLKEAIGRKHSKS
Homeobox protein Hox-A13 (Mus musculus), sequence (Q62424 whole entry, looked up): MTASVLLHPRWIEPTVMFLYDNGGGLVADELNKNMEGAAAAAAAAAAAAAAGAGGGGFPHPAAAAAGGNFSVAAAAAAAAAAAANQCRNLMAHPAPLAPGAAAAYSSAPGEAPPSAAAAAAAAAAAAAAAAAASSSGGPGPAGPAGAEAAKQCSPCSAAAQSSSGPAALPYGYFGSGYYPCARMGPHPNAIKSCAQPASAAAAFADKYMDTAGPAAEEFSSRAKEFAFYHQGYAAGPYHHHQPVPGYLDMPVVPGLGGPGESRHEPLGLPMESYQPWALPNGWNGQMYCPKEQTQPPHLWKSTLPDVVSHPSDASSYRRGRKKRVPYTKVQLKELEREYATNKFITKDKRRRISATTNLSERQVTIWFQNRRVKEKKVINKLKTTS

Compound	z-score [1]	z-score [2]	z-score [3]	composite z-score [4]	z-score [5]	z-score [6]	z-score [7]	z-score [8]	z-score [9]	composite z-score [10]	composite z-score [11]	composite z-score (XIP peptide (Xip251-270))	z-score [12]	z-score [13]	z-score [14]	z-score [15]
Cc1ccc(C(C)CC(O)C2C=CC3C(=O)N(c4ccccc4)C(=O)C3N2Nc2ccc(C(C)C)cc2)o1 (centres undefined)	-1.32	0.123 (inactive)	-0.905 (inactive)	0.824 (inactive)	1.5 (inactive)	0.685 (inactive)	-0.751 (inactive)	-0.682 (inactive)	-1.03	-0.0238	0.195 (inactive)	0.691	0.0472	-3.2 (inactive)	0.527 (inactive)	0.482 (inactive)
COCCOC(=O)N1C(=O)[C@@]2(c3cc(C#CC4(O)CCCCCC4)ccc31)[C@H](C(N)=O)[C@H]1C(=O)O[C@H](c3ccccc3)[C@H](c3ccccc3)N1[C@@H]2c1ccc(O)cc1	0.061	-0.676 (inactive)	-0.907 (inactive)	-0.942 (inactive)	0.51 (inactive)	0.389 (inactive)	-0.0029 (inactive)	0.761 (inactive)	-1.73	-0.144	0.722 (inactive)	0.503	0.997	-2.76 (inactive)	-0.102 (inactive)	0.245 (inactive)
C=CCOC(=O)[C@@H]1[C@H]2C(=O)O[C@H](c3ccccc3)[C@H](c3ccccc3)N2[C@H](c2ccc(OCCOC(=O)[C@H]3C[C@H]4C(=O)N[C@@H](CCCCNC(C)=O)C(=O)N4[C@H]3c3cccc(OCCO)c3)cc2)[C@@]12C(=O)Nc1ccc(I)cc12	-0.299	1.39 (inactive)	-0.565 (inactive)	-0.406 (inactive)	4.17 (inactive)	2 (inactive)	-0.115 (inactive)	0.228 (inactive)	-0.354	0.0073	1.09 (inactive)	0.822	-1.64	1 (inactive)	-0.398 (inactive)	-0.929 (inactive)
C=C(COC)/C(=C/C[C@@H](OC(=O)c1ccncc1)c1ccc(OCCO)cc1)c1cnc2ccccc2c1	0.564	-1.17 (inactive)	0.354 (inactive)	-6.09 (inactive)	-0.0221 (inactive)	-0.0819 (inactive)	0.595 (inactive)	0.436 (inactive)	0.621	0.0566	0.39 (inactive)	0.595	-2.93	-5.37 (inactive)	-0.0998 (inactive)	0.349 (inactive)
CC(C)(C)OC(=O)CC[C@@]1(C(=O)O)N=C(c2ccc(OCCCO)cc2)O[C@@H]1c1ccccc1	0.0648	0.313 (inactive)	0.0375 (inactive)	0.904 (inactive)	-0.043 (inactive)	1.4 (inactive)	0.0847 (inactive)	-0.202 (inactive)	0.56	-0.0918	0.0877 (inactive)	0.84	0.274	-2.94 (inactive)	-0.0016 (inactive)	0.18 (inactive)
[N-]=[N+]=Nc1ccccc1C[C@]1(C(=O)NCc2ccccc2)N=C(c2ccc(OCCCO)cc2)O[C@H]1c1ccccc1	-0.328	1.41 (inactive)	-1.73 (inactive)	1.18 (inactive)	0.811 (inactive)	3.08 (inactive)	0.515 (inactive)	-0.0745 (inactive)	-1.84	0.0378	0.222 (inactive)	0.813	-2.07	-0.801 (inactive)	0.0726 (inactive)	0.176 (inactive)
COCC(=C=CC[C@H](O)c1ccc(OCCO)cc1)C[C@H](O)COCc1ccccc1	0.993	-1.49 (inactive)	1.18 (inactive)	-0.95 (inactive)	0.33 (inactive)	-1.3 (inactive)	0.979 (inactive)	0.921 (inactive)	1.51	-0.0238	-0.0114 (inactive)	0.698	-2.74	-5.25 (inactive)	-0.364 (inactive)	0.19 (inactive)
O=C1O[C@@H](c2ccccc2)[C@@H](c2ccccc2)N2[C@@H](c3ccccc3OCCO)[C@]3(C(=O)Nc4ccc(C#CC5=CCCCC5)cc43)[C@@H](C(=O)NC[C@H](O)c3ccccc3)[C@H]12	-1.33	0.961 (inactive)	-7.07 (inactive)	0.578 (inactive)	0.787 (inactive)	0.979 (inactive)	-0.0029 (inactive)	-0.208 (inactive)	-5.79	-0.16	0.409 (inactive)	0.0598	-1.7	1.62 (inactive)	-0.336 (inactive)	-0.415 (inactive)
CC(=O)NCCCC[C@@H]1NC(=O)[C@@H]2C[C@H](C(=O)O)[C@H](c3ccc(O)cc3)N2C1=O	-0.253	0.929 (inactive)	0.699 (inactive)	0.435 (inactive)	-0.819 (inactive)	0.88 (inactive)	0.0763 (inactive)	-0.301 (inactive)	0.517	-0.0796	3.54 (inactive)	-0.0306	0.174	-2.19 (inactive)	0.318 (inactive)	0.202 (inactive)
